Measured values published in PubChem BioAssay (EPA / NIEHS).
Results filed as inconclusive are left out. Activity calls are given as the source filed them. The calls were made as follows: active = hit-call score of the fitted dose curve at least 0.9, where 1 is the maximum; inconclusive = response in the unintended direction; inactive = score below 0.9.

These molecules were tested on Cytochrome P450 3A4 (Homo sapiens) (UniProt P08684) (assay: CLD_CYP3A4_6hr: CellzDirect (CLD) Gene Expression Assay for xenobiotic metabolism (CYP3A4) at 6 hours (AID 2283680)).
Cytochrome P450 3A4 (Homo sapiens), sequence (P08684 whole entry, looked up): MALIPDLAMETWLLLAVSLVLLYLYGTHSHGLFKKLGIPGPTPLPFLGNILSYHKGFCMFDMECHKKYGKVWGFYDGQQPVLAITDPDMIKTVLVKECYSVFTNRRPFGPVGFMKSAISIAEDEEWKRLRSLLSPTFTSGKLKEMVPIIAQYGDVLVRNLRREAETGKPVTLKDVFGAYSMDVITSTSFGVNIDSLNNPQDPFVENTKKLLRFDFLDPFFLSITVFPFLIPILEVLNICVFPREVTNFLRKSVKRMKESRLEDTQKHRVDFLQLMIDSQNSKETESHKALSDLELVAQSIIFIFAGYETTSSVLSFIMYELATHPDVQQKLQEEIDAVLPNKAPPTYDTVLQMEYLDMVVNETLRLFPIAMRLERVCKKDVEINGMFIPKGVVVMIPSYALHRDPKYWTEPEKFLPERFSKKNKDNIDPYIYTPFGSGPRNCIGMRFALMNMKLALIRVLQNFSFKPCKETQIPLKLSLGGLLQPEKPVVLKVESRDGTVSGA
Protocol: CLD_6hr is a cell-based, multiplexed-readout assay that uses hepatocyte, a human liver primary cell, with measurements taken at 6 hours after chemical dosing in a 96-well plate.CLD_CYP3A4_6hr is one of 16 assay component(s) measured or calculated from the CLD_6hr assay. It is designed to make measurements of mRNA induction, a form of inducible reporter, as detected with chemiluminescence signals by Quantitative Nuclease Protection Assay (qNPA) technology.Data from the assay component CLD_CYP3A4_6hr was analyzed at the endpoint, CLD_CYP3A4_6hr, in the positive analysis fitting direction relative to DMSO as the negative control and baseline of activity. Using a type of inducible reporter, gain-of-signal activity can be used to understand changes in the reporter gene as they relate to the gene CYP3A4. Furthermore, this assay endpoint can be referred to as a primary readout. To generalize the intended target to other relatable targets, this assay endpoint is annotated to the cyp intended target family, where subfamily is xenobiotic metabolism.
Human hepatocyte cultures were treated daily for two consecutive days with fresh dosing solutions containing appropriate concentrations of the 320 ToxCast chemicals (chemical identities were blinded to CellzDirect and other ToxCast collaborators), vehicle control (0.2% DMSO), and positive control inducers as summarized in Table 1. Due to the large number of treatment groups and chemicals examined, the ToxCast chemicals were divided into two groups (spanning two independent cultures of hepatocytes from separate donor preparations (Hu778: ToxCast plates 1 and 2; Hu776: ToxCast plates 3 and 4). Each preparation of human hepatocyte cultures was treated with respective vehicle control, medium only control, set of six positive controls/reference chemicals for the five hepatic receptor pathways, and a subset of eight of the ToxCast chemicals (indoxacarb, pyrithiobac-sodium, norflurazon, cyhalofop-butyl, methomyl, thiram, acetochlor, and propiconazole). These replicate data, coupled with internal replicates designed within the blinded ToxCast chemical library, provided additional data to evaluate interindividual differences between hepatocyte preparations and their potential impact on chemical profiles.Cell morphology and integrity were evaluated using phase-contrast microscopy as an indicator of hepatocyte cell health (Tyson & Green, 1987). Cultures for each treatment group (i.e., media, vehicle [0.2% DMSO], positive control inducers [multiple concentrations], and the ToxCast chemicals [multiple concentrations]) were observed and cell morphology was assessed relative to vehicle control cultures at each harvest time point (0, 6, 24, or 48 h). […] Images were evaluated at the conclusion of the study to assess changes in cell integrity and account for the effects of chemical exposure on uncharacteristic changes in concentration-dependent gene expression profiles. The results from these determinations of apparent cytotoxicity were annotated (yes/no) alongside the corresponding qNPA data for reference.At the conclusion of each treatment period, hepatocyte cultures (96-well) were washed with 1 volume of HBSS, lysed by addition of 25 ul ArrayPlate lysis buffer (HTG, Tucson, AZ), and 70 ul/well of Denaturation Oil, denatured by incubation at 95C for 10 min, and frozen at approximately -70C until analysis by nuclease protection assay (qNPA) (Roberts et al., 2007). For qNPA analysis, cell lysates were thawed at 50C for approximately 30 min, qNPA probes were added, and samples were incubated at 95C for 10 min to begin the detection process by denaturing the target RNA, dissociating the duplexes and secondary structure hybridization. At the conclusion of the hybridization period, S1 nuclease reagent was added to each sample to digest all nonprotected nucleotides at 50C for 60-90 min. […]
In the case of `Cc1ccn2nc(S(=O)(=O)Nc3c(F)cccc3F)nc2n1`, the outcome is reported as “inactive”.
With `COc1cccc(C(=O)NN(C(=O)c2cc(C)cc(C)c2)C(C)(C)C)c1C` the AC50 was 886 nM (active).
For `CCCCN(CC)c1c([N+](=O)[O-])cc(C(F)(F)F)cc1[N+](=O)[O-]`, the outcome was “inactive”.
With `CCOP(=S)(OCC)OC(Cl)C(Cl)(Cl)Cl` (stereo not given) the AC50 was 10500 nM (active).
With `Cc1cc(C2CC2)nc(Nc2ccccc2)n1` the outcome was “inactive”.
For `CN(C)C(=O)Nc1cccc(C(F)(F)F)c1`, the outcome was “inactive”.
With `C[N+]1(C)CCCCC1` the outcome was “inactive”.
`CNc1cnn(-c2cccc(C(F)(F)F)c2)c(=O)c1Cl` was tested, and the outcome was “inactive”.
In the case of `CSc1nnc(C(C)(C)C)c(=O)n1N`, the outcome is reported as “inactive”.
With `CSc1nc(NC(C)C)nc(NC(C)C)n1` the outcome was “inactive”.
With `CCOP(=O)(OCC)Oc1cc(C)nc(C(C)C)n1` the outcome was “inactive”.
In the case of `CC(COc1ccc(Oc2ccccc2)cc1)Oc1ccccn1` (stereo not given), the AC50 is reported as 20000 nM (active).
For `Cc1nn(-c2cc(NS(C)(=O)=O)c(Cl)cc2Cl)c(=O)n1C(F)F`, the AC50 was 1620 nM (active).
With `COc1ccc(C(=CC(=O)N2CCOCC2)c2ccc(Cl)cc2)cc1OC` the AC50 was 2290 nM (active).
For `CCc1cnc(C2=NC(C)(C(C)C)C(=O)N2)c(C(=O)O)c1` (stereo not given), the outcome was “inactive”.
In the case of `CCOC(=O)COc1cc(-c2nn(C)c(OC(F)F)c2Cl)c(F)cc1Cl`, the AC50 is reported as 3970 nM (active).
For `CCCCOC(=O)c1ccccc1C(=O)O`, the outcome was “inactive”.
For `S=C1NCCN1`, the outcome was “inactive”.
`COP(=O)(NC(C)=O)SC` (stereo not given) was tested, and the outcome was “inactive”.
In the case of `CCOP(=O)(NC(C)C)Oc1ccc(SC)c(C)c1` (stereo not given), the outcome is reported as “inactive”.
In the case of `CCCCSP(=O)(SCCCC)SCCCC`, the outcome is reported as “inactive”.
For `CC1(C(=O)Nc2ccc(O)c(Cl)c2Cl)CCCCC1`, the outcome was “inactive”.
For `CCOP(=S)(Oc1cnc(C(C)(C)C)nc1)OC(C)C` (stereo not given), the AC50 was 1890 nM (active).
With `CNC(=O)ON=C(SC)C(=O)N(C)C` the outcome was “inactive”.
`CCCSP(=O)(OCC)SCCC` was tested, and the outcome was “inactive”.
In the case of `CCCCOC(=O)[C@@H](C)Oc1ccc(Oc2ccc(C#N)cc2F)cc1`, the outcome is reported as “inactive”.
In the case of `CN(C)NC(=O)CCC(=O)O`, the outcome is reported as “inactive”.
With `CCc1cccc(CC)c1N(COC)C(=O)CCl` the AC50 was 1930 nM (active).
`CCCOCC(=Nc1ccc(Cl)cc1C(F)(F)F)n1ccnc1` was tested, and the outcome was “inactive”.
With `CC[C@H](C)[C@H]1O[C@]2(C=C[C@@H]1C)C[C@@H]1C[C@@H](C/C=C(\C)[C@@H](O[C@H]3C[C@H](OC)[C@@H](O[C@H]4C[C@H](OC)[C@@H](NC)[C@H](C)O4)[C@H](C)O3)[C@@H](C)/C=C/C=C3\CO[C@@H]4[C@H](O)C(C)=C[C@@H](C(=O)O1)[C@]34O)O2` the outcome was “inactive”.
For `CCNc1nc(Cl)nc(NC(C)(C)C#N)n1`, the outcome was “inactive”.
`CCOP(=S)(OCC)Oc1ccc2c(C)c(Cl)c(=O)oc2c1` was tested, and the outcome was “inactive”.
With `CC(=NC#N)N(C)Cc1ccc(Cl)nc1` the outcome was “inactive”.
`O=c1ccc(=O)[nH][nH]1` was tested, and the outcome was “inactive”.
`C#CCC1=C(C)C(OC(=O)C2C(C=C(C)C)C2(C)C)CC1=O` (stereo not given) was tested, and the AC50 was 2840 nM (active).
With `CCCSP(=O)(OCC)Oc1ccc(Br)cc1Cl` (stereo not given) the AC50 was 3520 nM (active).
`CCOP(=S)(OCC)Oc1cc(C)nc(C(C)C)n1` was tested, and the outcome was “inactive”.
`CSC1=N[C@@](C)(c2ccccc2)C(=O)N1Nc1ccccc1` was tested, and the outcome was “inactive”.
For `CCOP(=O)(SC(C)CC)N1CCSC1=O` (stereo not given), the AC50 was 8820 nM (active).
`CON=C(C(=O)OC)c1ccccc1CON=C(C)c1cccc(C(F)(F)F)c1` was tested, and the outcome was “inactive”.
